Data as given in PubChem BioAssay AID977607 (Broad Institute, 2014).
The whole screen tested about 1,500 compounds, of which about 460 (31%) were called active. Another 1% or so got no clear call; they are omitted.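 How the source made its calls: active means curve reaches 40% activation over neutral controls at an AC40 no higher than the top valid tested concentration; inconclusive means no clear call, values can overlap the other calls; inactive means signal moving opposite to the expected increase, and the rest.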 A selection follows. Results with a measured potency or affinity are listed apart.

Experiment: GLuc-reported insulin release enhancers, glucose-stimulated beta cells – cell-based, INS-1E, Gaussia luciferase, luminescence, cherry-pick, set 2, dose response (AID 977607);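 further: 0% = median of the plate neutral control wells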
Details: INS-1E GLuc insulin secretion reporter, 2-3 h, hits give high values; at 35 µM, 100% = signal doubled over neutral wells unless noted

Max activation, inactive:
COc1cc(OC)c2c(-c3ccccc3)cc(C3CCCCC3)nc2c1 -18.2% [at 0.046 µM, 100% = signal doubled over neutral wells]
Cc1cccc(C)c1NC(=O)C1c2ccccc2OCC(=O)N1CCCN1CCOCC1 (stereo not drawn) -19% [at 3.8 µM, 100% = signal doubled over neutral wells]
CCOc1ccc(Nc2oc(-c3cccc(Cl)c3)nc2C#N)cc1 -13.2% [at 0.135 µM, 100% = signal doubled over neutral wells]
Cc1ccc(-c2nc(C#N)c(NCC3CCCO3)o2)cc1 (stereo not drawn) -16.4% [at 0.135 µM, 100% = signal doubled over neutral wells]
CCCCC(=O)Nc1ccc(C(=O)NNC(=O)c2ccc(C)c(Br)c2)cc1 -20.4% [at 3.8 µM, 100% = signal doubled over neutral wells]
CC1CCC(C(C)C)C(OCC(O)CNC(C)c2ccccc2)C1 (stereo not drawn) 35.2%
COc1ccc2c(c1)C(C)(Cc1ccc(C(=O)c3ccccc3)cc1)C(=O)N2 (stereo not drawn) -33.7%
Cc1ccsc1/C=N/n1c(-c2ccncc2)n[nH]c1=S 18.6%
Cc1ccccc1-c1n[nH]c(=S)n1/N=C/c1c(C)nn(-c2ccccc2)c1C -18% [at 0.0016 µM, 100% = signal doubled over neutral wells]
CC(C(=O)Nc1ccc2[nH]c(=O)[nH]c2c1)N1CCN(Cc2ccc3c(c2)OCO3)CC1 (stereo not drawn) -27.3% [at 11 µM, 100% = signal doubled over neutral wells]
O=C1NC(=O)C2(CCCCC2C2CCCCC2)N1 (stereo not drawn) 32.9% [at 0.135 µM, 100% = signal doubled over neutral wells]
Cc1ccc(S(=O)(=O)N(C)c2nc3ccccc3n3c(C(C)C)nnc23)cc1 -16.3% [at 0.42 µM, 100% = signal doubled over neutral wells]
Cc1ccc(C(=O)Nc2cccc(C(=O)N/N=C/c3ccc(F)cc3)c2)cc1 -21.7% [at 0.046 µM, 100% = signal doubled over neutral wells]
O=C(O)COc1ccccc1-c1ccccc1 -20.7% [at 3.8 µM, 100% = signal doubled over neutral wells]
CCCCCCC1CCC(C(=O)Nn2c(C)nc3ccccc3c2=O)CC1 (stereo not drawn) 26.8% [at 0.015 µM, 100% = signal doubled over neutral wells]
COc1ccccc1NS(=O)(=O)c1cccc(C(=O)N/N=C/c2c(C)nn(-c3ccccc3)c2N2CCCC2)c1 -50.5%
Cc1nn(-c2ccccc2)c(N2CCCC2)c1/C=N/O -12.4% [at 0.046 µM, 100% = signal doubled over neutral wells]
CC(C)NC(=O)OC[C@H]1O[C@H](C#Cc2ccc(C(C)(C)C)cc2)C=C[C@H]1O 54.1%
CC(C)NC(=O)C1(C)CN(S(C)(=O)=O)CC(=O)N1CCCN1CCOCC1 (stereo not drawn) -19.6% [at 0.015 µM, 100% = signal doubled over neutral wells]
O=C(O)c1ccc(-n2nnnc2SCc2ccccc2Br)cc1 24.2%
O=C(O)c1ccc(-n2nnnc2SCc2cccc(Br)c2)cc1 -16.4% [at 0.135 µM, 100% = signal doubled over neutral wells]
O=C(Nc1ccc(F)cc1)C1COc2ccccc2O1 (stereo not drawn) -26.7%
Cc1ccc(CS(=O)Cc2ccc(C(=O)NCc3ccccc3)o2)cc1 (stereo not drawn) 8.81% [at 1.2 µM, 100% = signal doubled over neutral wells]
Clc1ccc(OCCn2ccnc2)c(Cl)c1 53.2%
COc1ccc(/C=C/c2noc(-c3ccccc3OC(C)=O)n2)cc1 -25.1%
O=C(COc1cccc2c1CCNC2=O)NC1CCCCC1 -23.7% [at 1.2 µM, 100% = signal doubled over neutral wells]
CCCCOc1ccc(C2=NNC(=O)CC2)cc1 -15.4% [at 3.8 µM, 100% = signal doubled over neutral wells]
COCCNc1nc(N2CCCCC2)c2cnn(C)c2n1 -16.6% [at 0.42 µM, 100% = signal doubled over neutral wells]
Cc1c(P(=S)(c2ccccc2)c2ccccc2)[n+]2ccccc2n1C/C=C/c1ccccc1 -32.8%
O=C(Nc1ccc(C(=O)N2CCCC2)cc1)c1cccc(C(F)(F)F)c1 -13% [at 0.015 µM, 100% = signal doubled over neutral wells]
O=c1[nH]c2ccccc2nc1-c1nnnn1C1CCCC1 -11.7%
COc1ccc(CN2CCOC2=O)cc1OC -24.4% [at 0.046 µM, 100% = signal doubled over neutral wells]
COc1ccc(-c2nc(N)ncc2-c2ccc(OC)c(OC)c2)c(O)c1 -26.8% [at 0.046 µM, 100% = signal doubled over neutral wells]
COc1ccc(CNC(=O)CCn2c(=O)oc3ccccc32)c(OC)c1 -18.2% [at 3.8 µM, 100% = signal doubled over neutral wells]
O=C([C@H]1O[C@@H](n2ccc(=O)[nH]c2=O)[C@H](O)[C@@H]1O)N1CCN(c2ccc(Cl)cn2)CC1 -17.9% [at 1.2 µM, 100% = signal doubled over neutral wells]
CS(=O)(=O)N1CCCCC1c1cc(C(=O)Nc2cccc(C#N)c2)no1 (stereo not drawn) -20.8% [at 0.135 µM, 100% = signal doubled over neutral wells]
COc1ccc(-c2noc(CCC(=O)Nc3cccnc3)n2)cc1OC 10.9%
COc1ccc(C2=NOC(C(=O)Nc3cccnc3)C2)cc1OC (stereo not drawn) 36.7% [at 11 µM, 100% = signal doubled over neutral wells]
CCC(CC)NC(=O)c1ccccc1Oc1ccccc1 -14.5% [at 0.046 µM, 100% = signal doubled over neutral wells]
CC(=O)c1ccc2c(c1)N(Cc1ccccc1)C(=O)C(C)S2 (stereo not drawn) -15.7% [at 3.8 µM, 100% = signal doubled over neutral wells]
CC(C)(C)c1ccc(C#C[C@@H]2C=C[C@H]3OC(=O)CC/C=C/CCC(=O)OC[C@H]3O2)cc1 -35.6% [at 3.8 µM, 100% = signal doubled over neutral wells]
CCOC(=O)C1=C(COC(=O)c2cccs2)NC(=O)NC1C (stereo not drawn) 39.2% [at 11 µM, 100% = signal doubled over neutral wells]
Cc1ccc(C2(C)NC(=O)N(CC(=O)Nc3ccc(-c4nc5ccc(C)cc5s4)cc3)C2=O)cc1 (stereo not drawn) -34.8%
CCOc1cc(NC(=O)c2ccco2)c(OCC)cc1NC(=O)c1cc(OC)c(OC)c(OC)c1 33.6%
Cc1ccc2sc(-c3ccc(NC(=O)c4cc(-n5cnnc5)ccc4Cl)cc3)nc2c1 38.9%
Cc1c(Cc2ccccc2)sc(NC(=O)c2ccco2)c1C(N)=O -16.3% [at 0.015 µM, 100% = signal doubled over neutral wells]
COc1ccc(-c2c(NC(=O)c3ccco3)oc3ccc(Cl)cc3c2=O)cc1 -15.5% [at 0.42 µM, 100% = signal doubled over neutral wells]
Cc1ccnc(NC(=O)CNC(=O)c2ccco2)c1 -26.8% [at 3.8 µM, 100% = signal doubled over neutral wells]
CN(C)CCNc1ncnc2oc(-c3ccccc3)c(-c3ccccc3)c12 -17.7% [at 0.0016 µM, 100% = signal doubled over neutral wells]
CCOC(=O)C1CCCN(C(=O)c2ccccc2OC(F)(F)F)CC1 (stereo not drawn) -23.6% [at 0.0016 µM, 100% = signal doubled over neutral wells]
CCOc1cc(/C=N/NC(=O)CCn2nnc3ccccc32)ccc1O 23.5%
CCOc1ccccc1OCCC(=O)NNC(=O)Cn1nc(C)cc1C -16% [at 0.005 µM, 100% = signal doubled over neutral wells]
Cc1c(NC(=S)NC(=O)c2sc3ccccc3c2Cl)cccc1C(=O)O -23.7% [at 0.0016 µM, 100% = signal doubled over neutral wells]
CCn1nnc(NC(=O)c2sc3ccccc3c2Cl)n1 -17.8% [at 3.8 µM, 100% = signal doubled over neutral wells]
CCOc1nc(CC(C)C)c2c(c1C#N)CC(C)(C)OC2 -26.5%
O=C(NN(Cc1ccccc1)Cc1ccccc1)c1ccccc1 23.7% [at 1.2 µM, 100% = signal doubled over neutral wells]
Cn1cc(C(=O)NCC(=O)Nc2ccccc2Br)cn1 -16.7% [at 0.135 µM, 100% = signal doubled over neutral wells]
O=C(c1cc(-c2ccccc2)nc2ccccc12)N1CCCC1 -13.5% [at 11 µM, 100% = signal doubled over neutral wells]
